# PubChem BioAssay (Tox21)
# Where “and” joins values, the source holds several entries; their conditions need not be identical. Equal entries are not always repeated. Inconclusive results are not listed. Calls of active or inactive are those of the source. Calls come from the whole dose curve; as a rule, active = well fitted activation curve with a large enough effect in the repeat runs; inconclusive = weak or mixed curves; inactive = flat fitted curve, though single readings scatter.
# Assay: A CellTox Green Cytotoxicity Assay to monitor cytotoxicity in HEK293 cells - 32 hour (AID 1224881); note: nearly all actives have a fitted effect of over 40% in size
# Conditions: CellTox Green fluorescence; series mostly up to 76.8 µM; cytotoxicity increase: at the top concentration
# Text: National Center for Advancing Translational Sciences [NCATS]
# NIH Chemical Genomics Center [NCGC]
# U.S. Environmental Protection Agency [EPA]
# National Institutes of Environmental Health Sciences [NIEHS]
# National Toxicology Program [NTP]
# Cell-based models are critical for drug discovery. Determining the natural cytotoxic effects resulting from test compounds is an essential research activity. A CellTox Green Cytotoxicity Assay to monitor cytotoxicity in real time of continues cell culture during 40 hours of the compound treatment was used to screen Tox21 10K library compounds in Hek293 cells. CellTox Green Cytotoxicity Assay is a nonlytic, homogeneous, biofluorescent method to measure cytotoxicity in cell culture after experimental manipulation. The assay system uses a proprietary asymmetric cyanine dye that is excluded from viable cells but preferentially stains the dead cell's DNA. […] Viable cells produce no appreciable increases in fluorescence. Therefore, the fluorescence signal produced by the binding interaction with dead cell DNA is proportional to cytotoxicity.
# The mixture of Hek293 cell suspension and reagents were dispensed at 600cells/6 ul/well in 1536-well tissue culture treated black solid bottom plates using a Multidrop dispenser. After the assay plates were incubated at a 37 C/5% CO2 incubator for 5 hours, 23 nL of compounds dissolved in DMSO, positive and negative controls was transferred to the assay plate by a pintool work station. The plates were incubated at 37 C for 40 hours. The fluorescence intensity were measured at 0h, 8h, 16h, 24h, 32h and 40h time points using ViewLux plate reader during compound treatment.
# % is set by controls: 0 for no effect and ±100 for the full control effect; potency is the fitted concentration of half-maximal effect.
SMILES,Potency,cytotoxicity increase
CCCCCCCCCCCCCC[N+](C)(C)C,29.9 µM (active) and 48.9 µM (active) and 26.8 µM (active),–
CCC(COC(=O)CCS)(COC(=O)CCS)COC(=O)CCS,–,-4.65% (inactive)
Cc1cccc2cccnc12,–,-1.6% (inactive)
C=CC(C)(CCC=C(C)C)OC=O (stereo not given),–,0.709% (inactive)
COc1cc2nc(N3CCN(C(=O)c4ccco4)CC3)nc(N)c2cc1OC,–,43.4% [at 15.8 µM] (inactive)
CCCC[P+](C)(CCCC)CCCC,–,12.4% (inactive)
CCc1oc2ccccc2c1C(=O)c1cc(I)c(O)c(I)c1,–,0.0464% [at 35.3 µM] (inactive)
CCCCN(CCCC)CC(O)c1cc(Cl)cc2c1-c1ccc(Cl)cc1/C2=C/c1ccc(Cl)cc1 (stereo not given),–,0.268% [at 35.3 µM] (inactive)
CCCCCCCCCCCCOCCOCCOCCOCCOCCOCCOCCOCCOCCO,10.7 µM (active),–
Nc1nc2c(ncn2COCCO)c(=O)[nH]1,–,-3.19% [at 35.3 µM] (inactive)
[Cu+],–,-1.63% (inactive)
CC(C)Cn1cnc2c(N)nc3ccccc3c21,–,3.99% [at 15.8 µM] (inactive)
CN1CCN(Cc2cc(-c3ccc4[nH]c(=O)oc4c3)co2)[C@@H](c2ccc(F)cc2)C1,–,14.1% (inactive)
Cc1c(F)c(N2CCNC(C)C2)cc2c1c(=O)c(C(=O)O)cn2C1CC1 (stereo not given),–,-13.2% [at 35.3 µM] (inactive)
O=S(=O)(O)c1ccc(Nc2nc(Nc3ccc(/C=C/c4ccc(Nc5nc(Nc6ccc(S(=O)(=O)O)cc6)nc(N(CCO)CCO)n5)cc4S(=O)(=O)O)c(S(=O)(=O)O)c3)nc(N(CCO)CCO)n2)cc1,–,-10.4% [at 35.3 µM] (inactive)
Cc1nc(-c2ccc(Cl)cc2)oc1COC(C)(C)C(=O)O,–,-5.86% [at 35.3 µM] (inactive)
O=C(/C=C/c1ccc(O)c(O)c1)O[C@@H](C(=O)O)[C@@H](OC(=O)/C=C/c1ccc(O)c(O)c1)C(=O)O,–,-9.67% (inactive)
Cc1ccc(C(=O)O)cc1,–,4.68% (inactive)
Cc1cc(C(C)(C)C)c(O)c(C)c1Cn1c(=O)n(Cc2c(C)cc(C(C)(C)C)c(O)c2C)c(=O)n(Cc2c(C)cc(C(C)(C)C)c(O)c2C)c1=O,–,0.971% (inactive)
CC(C)CCCCCOC(=O)CCS,–,-1.55% (inactive)

SMILES,Potency,cytotoxicity increase
C#Cc1ccc(-c2ccccc2F)cc1,–,2.5% [at 35.3 µM] (inactive)
O=[N+]([O-])c1cccc(C(F)(F)F)c1,–,-6.96% (inactive)
CN1CCC[C@@H]1CCO[C@](C)(c1ccccc1)c1ccc(Cl)cc1,26.8 µM (active),–
CCCCCCOC(=O)C(C)CC (stereo not given),–,-5.41% (inactive)
CCCCCCC1CCCC(=O)O1 (stereo not given),–,8.83% (inactive)
Cc1cc(C)c(/C=C2\C(=O)Nc3ccccc32)[nH]1,10.7 µM (active),–
Cc1nc2n(c(=O)c1CCN1CCC(c3noc4cc(F)ccc34)CC1)CCCC2,–,-2.8% [at 35.3 µM] (inactive)
CCC(=O)C(=O)CC,–,-12.4% (inactive)
OC[C@H]1O[C@H](O[C@H]2O[C@H](CO)[C@@H](O)[C@H](O)[C@H]2O)[C@H](O)[C@@H](O)[C@@H]1O,–,3.41% (inactive)
CCCCOC(=O)CO,–,3.56% (inactive)
Nc1nc(N)nc(-c2cc(Cl)ccc2Cl)n1,–,-14.1% [at 35.3 µM] (inactive)
OCC(F)(F)F,–,-8.63% (inactive)
Nc1cc(Cl)c(O)c(Cl)c1,–,22.5% (inactive)
C#C[C@]1(O)CC[C@H]2[C@@H]3[C@H](C)CC4=C(CCC(=O)C4)[C@H]3CC[C@@]21C,–,-0.16% [at 35.3 µM] (inactive)
CC/C=C\CCCCCO,–,-2.15% (inactive)
CCCC(=O)OCOC(=O)C1=C(C)NC(C)=C(C(=O)OC)C1c1cccc(Cl)c1Cl (stereo not given),–,-4.18% [at 35.3 µM] (inactive)
Cc1cc(-n2nc3ccc(Cl)cc3n2)c(O)c(C(C)(C)C)c1,–,-25.2% [at 35.3 µM] (inactive)
S=C([S-])NCCNC(=S)[S-].S=C([S-])NCCNC(=S)[S-].[Mn+2].[Zn+2],–,-12.8% [at 35.3 µM] (inactive)
CC(C)(C)c1csc(-c2cc3cc(OCc4ccccc4CC(=O)O)ccc3o2)n1,54.9 µM (active),–
CCCCNS(=O)(=O)c1ccc(C)cc1,–,-5.65% (inactive)
